Experimental data published in PubChem BioAssay (Tox21).
Where “and” joins values, the source holds several entries; their conditions need not be identical. Equal values may be shown once. Results filed as inconclusive are left out. A number with no mark means an inactive call. Calls of active or inactive are those of the source. Calls follow the shape of the dose curve; as a rule, active = well fitted cell-killing curve with a large enough effect in the repeat runs; inconclusive = weak or mixed curves; inactive = flat fitted curve, though single readings scatter.

experiment: qHTS RealTime-Glo MT Cell Viability Assay in HepG2 cells - 32 hour (AID 1224877); settings: RealTime-Glo luminescence; series mostly up to 76.8 µM; activity change, negative = cytotoxic: at the top concentration; also: nearly all actives have a fitted effect of over 55% in size
Text: U.S. Tox21 Program National Center for Advancing Translational Sciences [NCATS] NIH Chemical Genomics Center [NCGC] U.S. Environmental Protection Agency [EPA] National Institutes of Environmental Health Sciences [NIEHS] National Toxicology Program [NTP] U.S. Food and Drug Administration [FDA] Tox21 Assay Overview: Measure of cell viability is critical in the cell-base assay. Analysis of cell viability is necessary for the characterization of cell responses to cytotoxic drugs and environmental stress. A RealTime-Glo MT Cell Viability Assay to monitor cell viability in real time of continues cell culture during 40 hours of compound treatment was used to screen Tox21 10K library compounds in HepG2 cells. The RealTime-Glo MT Cell Viability Assay is a nonlytic, homogeneous, bioluminescent method to measure cell viability in real time using a simple, plate-based method. The assay involves adding NanoLuc luciferase and a cell-permeant prosubstrate to cells in culture. Viable cells reduce the proprietary prosubstrate to generate a substrate for NanoLuc luciferase. This substrate diffuses from cells into the surrounding culture medium, where it is rapidly used by the NanoLuc Enzyme to produce a luminescent signal. The signal correlates with the number of viable cells, making the assay well suited for cytotoxicity studies.
Tox21 Assay Protocol Summary: The mixture of HepG2 cell suspension and reagents were dispensed at 600cells/6 ul/well in 1536-well tissue culture treated black solid bottom plates using a Multidrop dispenser. After the assay plates were incubated at a 37 C/5% CO2 incubator for 5 hours, 23 nL of compounds dissolved in DMSO, positive and negative controls was transferred to the assay plate by a pintool work station. The plates were incubated at 37 C for 40 hours. The luminescence intensity were measured at 0h, 8h, 16h, 24h, 32h and 40h time points using ViewLux plate reader during compound treatment.
% is scaled to controls: 0 for no effect and ±100 for the full control effect; potency is read from the fitted curve at half-maximal effect.

SMILES | Potency | activity change, negative = cytotoxic
C=CC(=O)OCCOCC(CC)(COCCOC(=O)C=C)COCCOC(=O)C=C | 28.7 µM (active) | 
CCC1CCCCC1 |  | 7.18%
CCCCCCCCCCCCCC[n+]1ccccc1 | 12.3 µM (active) | 
O=C1NC2CCCCN2C12CCN(CCCN1c3ccccc3CCc3ccc(Cl)cc31)CC2 (stereo not given) | 23.9 µM (active) | 
C=C/C=C/C=C/CCCCC |  | 7.06% [at 15.8 µM]
C#CC(O)CCC (stereo not given) |  | -0.491%
COc1nccnc1CC(C)C |  | -8.56%
CC(C)=CCCC(C)O (stereo not given) |  | 0.544%
CC(=O)O[C@@H]1C[C@@H]2CC[C@@]1(C)C2(C)C |  | 1.68%
CCOCOCC |  | -7.64%
CS(C)(=O)=O |  | 10.4%
NC(=O)c1nc(-c2cccc(-c3cc(F)ccc3OCC(F)(F)C(F)(F)F)c2)n[nH]1 |  | -19.7%
COc1ccccc1OCCNCC(O)COc1cccc2[nH]c3ccccc3c12 (stereo not given) | 23.9 µM (active) | 
C=CC(=O)OCCC#N |  | -4.36%
CCN(CC)CCCN(c1ccccc1)C1Cc2ccccc2C1 |  | -23.4% [at 35.3 µM]
CCCCCCCC(OC)OC |  | 11.7% [at 35.3 µM]
CC1=CP(=O)(c2ccccc2)CC1 (stereo not given) |  | 0.145%
CCCCCCCCCCCCOC(=O)c1cc(O)c(O)c(O)c1 | 54.7 µM (active) and 49 µM (active) | 
Clc1ccc(C(c2ccccc2Cl)C(Cl)Cl)cc1 (stereo not given) | inactive | 
CC1(C)C(=O)N(Br)C(=O)N1Br |  | -0.446%

SMILES | Potency | activity change, negative = cytotoxic
CC(=O)Oc1ccc(C2(c3ccc(OC(C)=O)cc3)Oc3ccccc3NC2=O)cc1 |  | -17.8% [at 35.3 µM]
NCCCCCCNCCCCCCN |  | 0.123%
C=CC(=O)OCC(O)COc1ccccc1 (stereo not given) |  | -17.4%
C/C=C/C(=O)C1=C(C)CCCC1(C)C |  | -7.24%
CC(=O)Oc1ccc(C2(c3ccc(OC(C)=O)cc3)C(=O)Nc3ccccc32)cc1 |  | -4.29% [at 35.3 µM]
CCN(CC)c1cccc(C)c1 |  | -4.05%
O=C(O)Cc1ccc(OCCNC[C@H](O)c2ccccc2)cc1 |  | 1.97% [at 35.3 µM]
Clc1nc2ccccc2s1 |  | 12%
CCOC(OCC)C(=O)c1ccccc1 |  | -1.67%
C=C[C@](C)(O)CC[C@@H]1[C@@]2(C)CCCC(C)(C)[C@@H]2CC[C@@]1(C)O | 54.9 µM (active) | 
CCCCOC(=O)C(C)CC (stereo not given) |  | 2.51%
Cc1cccc(C)c1NC(=O)CN1CCN(CCCC(c2ccc(F)cc2)c2ccc(F)cc2)CC1 | 23.9 µM (active) | 
COc1cc(C(=O)NS(=O)(=O)c2ccccc2C)ccc1Cc1cn(C)c2ccc(NC(=O)OC3CCCC3)cc12 |  | 0.015% [at 35.3 µM]
CCN(CC)CCOC(=O)C1(C2CCCCC2)CCCCC1 |  | -16.2% [at 35.3 µM]
O[C@@H](c1cc(C(F)(F)F)nc2c(C(F)(F)F)cccc12)[C@H]1CCCCN1 | 13.4 µM (active) | 
CCCCCCCC/C=C\CCCCCCCC(=O)N(C)CC(=O)O |  | -8.96%
CCCCCCCC(C)=O |  | 4.64%
CCOC(=O)CC(C)O (stereo not given) |  | 0.527%
CC(C)C(=O)OCc1ccccc1 |  | 0.179%
COc1cccc(O)c1 |  | 1.7%
